Results on 28 compounds are retold here after ChEMBL document CHEMBL4513146, “CO-ADD screening of Karazin Kharkiv National University (Ukraine) compounds”.

Assay [1] relates to Klebsiella pneumoniae. To be noted: Concentration 32 ug.mL-1;; ASSAY_TEST Inhibition of Bacterial Growth; detection method Absorption (OD600); MEDIA CAMHB; plate type 384well; NBS; CORNING #3640; time 18 hr.
In assay [2] the test system is Candida albicans. To be noted: Concentration 32 ug.mL-1; ASSAY_TEST Inhibition of Fungal Growth; detection method Absorption (OD530).
The test system of assay [3] is Cryptococcus neoformans. To be noted: Concentration 32 ug.mL-1; ASSAY_TEST Inhibition of Fungal Growth; detection method Resazurin; Absorption (OD600-OD570); plate type 384well; NBS; CORNING #3640.

Measured potencies and affinities stand elsewhere.

With `Cc1cc(Br)ccc1NC(=O)Cn1nc2c(Sc3ccccc3)nccn2c1=O`, the Inhibition (usually the relative decrease from the control value, in per cent) in assay [1] is reported as 5.06%; in assay [2], 6.68%; in assay [3], -7.39%.

As for `Cc1cccc(NC(=O)CSc2nnc3ccc(C(=O)Nc4cccc(F)c4)cn23)c1C`, the figures for the Inhibition in assay [1], in assay [2] and in assay [3] were -0.74%, 4.11% and -4.88%, respectively.

For `COC(=O)c1ccc(NC(=O)Cn2nc3ccc(S(=O)(=O)C4CCCCC4)nn3c2=O)cc1`, the Inhibition in assay [1] is recorded as 9.79%; in assay [2], 17.49%; in assay [3], -8.73%.

Turning to `Cc1cccc(NC(=O)Cn2nc3c(Sc4ccccc4)nccn3c2=O)c1`, the Inhibition is -4.33% in assay [1], 0.01% in assay [2] and -4.87% in assay [3].

Turning to `CCCCn1c(=O)c2sccc2n2c(CCC(=O)NC(C)C34CC5CC(CC(C5)C3)C4)nnc12` (centres undefined), the Inhibition in assay [1] is 12.08%; in assay [2], -2.51%; in assay [3], -27.66%.

`Cc1ccc(-c2cc3c4nn(CC(=O)Nc5cc(F)ccc5C)c(=O)n4ccn3n2)cc1C`: the Inhibition in assay [1] was 2.94%; in assay [2] it was -1.13%; in assay [3], -10.17%.

Consider `COc1ccc(C(C)NC(=O)CCc2nnc3ccc(-c4ccc(C)cc4)nn23)cc1OC` (centres undefined), for which the results for the Inhibition in assay [1], in assay [2] and in assay [3] were 15.87%, 8.51% and -54.1%, respectively.

`COC(=O)c1ccccc1NC(=O)Cn1nc2c(Oc3ccccc3C)nccn2c1=O`: the Inhibition in assay [1] is reported as 8.93%; in assay [2], 0.12%; in assay [3], -8.78%.

With `CC(C)CCn1c(=O)c2sccc2n2c(=O)n(CCOc3ccccc3)nc12`, the Inhibition in assay [1] is listed as 15.26%; in assay [2] it was 12.41%; in assay [3], -11.28%.

On to `COc1cccc(-n2ccn3c(SCC(=O)Nc4ccc(F)cc4F)nnc3c2=O)c1`, for which the Inhibition in assay [1] was 3.3%; in assay [2], 4.17%; in assay [3], -12.76%.

With `COc1ccc(CN(c2cc(C)cc(C)c2)S(=O)(=O)c2cccn3c(C)nnc23)cc1`, the values for the Inhibition in assay [1], in assay [2] and in assay [3] were -1.14%, 2.31% and -5.62%, respectively.

For the compound `Cc1ccc(S(=O)(=O)Nc2ccc3nnc(-c4ccccc4)n3n2)cc1C`, the Inhibition in assay [1] is 0.88%; in assay [2] it was 0.52%; in assay [3], -4.99%.

For the compound `COc1ccccc1Cn1c(=O)c2sccc2n2c(=O)n(Cc3cccc(C)c3)nc12`, the values for the Inhibition in assay [1], in assay [2] and in assay [3] were 9.07%, 1.33% and -25.61%, respectively.

With `Cc1cc(C)c(NC(=O)Cn2nc3c(Sc4cccc(F)c4)nccn3c2=O)c(C)c1`, the Inhibition in assay [1] was 9.01%; in assay [2], 0.95%; in assay [3], -7.48%.

With `Cc1ccc(-c2ccc3nn(Cc4cccc(Br)c4)c(=O)n3n2)cc1`, the Inhibition is recorded as 7.86% in assay [1], -0.24% in assay [2] and -13.72% in assay [3].

In the case of `COc1cccc(Oc2nccn3c(=O)n(CC(=O)NC4CCCCC4)nc23)c1`, the results for the Inhibition in assay [1], in assay [2] and in assay [3] were 9.68%, -1.29% and -8.14%, respectively.

`CSc1ccc(CNC(=O)Cn2nc3c(N4CCOCC4)nccn3c2=O)cc1`: the Inhibition in assay [1] is reported as 9.81%; in assay [2] it was 3.79%; in assay [3], -7.62%.

For `Cc1cc(C)cc(Nc2nc(C)cc3nn(CC(=O)N(C)c4cccc(C)c4)c(=O)n23)c1`, the results for the Inhibition in assay [1], in assay [2] and in assay [3] were 7.61%, 2.11% and -3.53%, respectively.

In the case of `Cc1cccc(NC(=O)Cn2nc3ccc(-c4ccc(Cl)cc4)nn3c2=O)c1`, the figures for the Inhibition in assay [1], in assay [2] and in assay [3] were 7.75%, 3.82% and -6.79%, respectively.

As for `Cc1cc(C)c(NC(=O)Cn2nc3c(SCc4ccc(Cl)cc4)nccn3c2=O)c(C)c1`, the Inhibition in assay [1] is given as 8.66%; in assay [2], 25.19%; in assay [3] it was -17.24%.

As for `CCC(Sc1nnc2c(=O)n(-c3cccc(OC)c3)ccn12)C(=O)Nc1cc(F)ccc1F` (centres undefined), the values for the Inhibition in assay [1], in assay [2] and in assay [3] were 2.62%, 1.66% and -8.66%, respectively.

On to `Cc1ccc(-c2ccc3nn(CC(=O)NC4CCCCC4)c(=O)n3n2)cc1C`, for which the Inhibition in assay [1] is reported as 13.52%; in assay [2], 3.29%; in assay [3], -9.98%.

On to `CCc1ccc(N(Cc2ccc(OC)cc2)S(=O)(=O)c2cccn3c(C)nnc23)cc1`, for which the Inhibition was 6.54% in assay [1], 3.18% in assay [2] and -10.92% in assay [3].

For the compound `Cc1cccc(CN(c2ccccc2)S(=O)(=O)c2cccn3c(C)nnc23)c1`, the results for the Inhibition in assay [1], in assay [2] and in assay [3] were 4.77%, -0.3% and -6.4%, respectively.

Consider `CSc1cccc(NC(=O)Cn2nc3ccc(-c4ccc(C)c(C)c4)nn3c2=O)c1`, for which the Inhibition in assay [1] is -6.08%; in assay [2], 28.21%; in assay [3], -10.99%.

In the case of `Cc1cc(Br)ccc1NC(=O)Cn1nc2c(SC3CCCCC3)nccn2c1=O`, the Inhibition is given as 10.86% in assay [1], 1.51% in assay [2] and -21.25% in assay [3].

As to `O=C(CCc1nnc2c(N3CCCCC3)nc3ccccc3n12)NCc1ccc(Br)cc1`, the figures for the Inhibition in assay [1], in assay [2] and in assay [3] were 7.61%, 2.54% and -23.12%, respectively.

With `Cc1ccccc1CN(c1ccc(Cl)cc1)S(=O)(=O)c1cccn2c(C)nnc12`, the Inhibition in assay [1] is listed as 11.42%; in assay [2] it was 2.31%; in assay [3], -9.98%.
